According to PubChem BioAssay:
Active and inactive are the calls of the source. Unless noted, no rule for the calls is given here.

What was measured:
[1] = tested on: Wnt5a (protein binding on small-molecule microarray); assay: small molecules binding Wnt5a protein – biophysical, small-molecule microarray, 635/667 nm fluorescence, primary screen (AID 1142); settings: 635 nm fluorescence, higher = more signal;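 also: fluorescence read at 667 nm with signal to noise per printed feature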
[2] = ATP-based viability of Huh7 replicon cells – cell-based, CellTiter-Glo luminescence, basal, 48 h, cytotoxicity control for HCV replication inhibitor project, primary screen (AID 1143); settings: higher = more signal, called active from +8 up or from −8 down;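 also: Huh7 hepatoma cells carrying a hepatitis C replication reporter with no stimulus; test concentration not given here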
[3] = Pseudomonas biofilm growth suppression – PAO1 strain, BacTiter-Glo luminescence, LB-PBS, primary screen (AID 1144); settings: P. aeruginosa PAO1 biofilm, 12 h, higher = more signal
[4] = basal CRE-LacZ reporter activity in PC12 – cell-based, unstimulated, primary screen (AID 1145); settings: no forskolin, luminescence, 4.5 h, higher = more signal, called active from +8 up or from −8 down
[5] = forskolin-driven CRE-LacZ activity in PC12 – cell-based, CRE-LacZ reporter, forskolin-stimulated, primary screen (AID 1146); settings: luminescence, 4.5 h, higher = more signal, called active from +8 up or from −8 down;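 also: PC12 cells with 6xCRE LacZ reporter stimulated by forskolin 10 µM; beta-galactosidase reporter signal reflecting CREB driven transcription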
[6] = target: Streptavidin (Streptomyces avidinii) (UniProt P22629); assay: compounds binding control protein streptavidin – biophysical, small-molecule microarray, 635/667 nm fluorescence, artefact control for SMM compound annotation, primary screen (AID 1147); settings: higher = more signal;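 also: signal reflects streptavidin binding to arrayed compounds as a control protein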
[7] = probe aInhba binding on compound microarray – biochemical, small-molecule microarray, 635/667 nm fluorescence, primary screen (AID 1148); settings: higher = more signal;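 also: score merges 667nm spot fluorescence with signal-to-noise for antibody binding to printed compounds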
Torsin-1A (Homo sapiens) [8] = target: Torsin-1A (Homo sapiens) (UniProt O14656); assay: TOR1A wild-type binding on microarray – cell lysate, small-molecule microarray, lysate, 635/667 nm, primary screen (AID 1149); settings: COS7 hTOR1A-WT lysate, 635 nm fluorescence, higher = more signal
Torsin-1A (Homo sapiens) [9] = target: Torsin-1A (Homo sapiens) (UniProt O14656); assay: torsin A mutant lysate binding on microarrays – cell lysate, small-molecule microarray, COS7 lysate, 635/667 nm fluorescence, primary screen (AID 1150); settings: COS7 hTOR1A mutant lysate, 635 nm fluorescence, higher = more signal;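 also: score pools 667 nm emission and signal to noise measuring lysate protein binding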
[10] = tested on: Sonic hedgehog protein (Shh); assay: Sonic hedgehog microarray binding compounds – biochemical, small-molecule microarray, 635/667 nm fluorescence, primary screen (AID 1151); settings: 635 nm fluorescence, higher = more signal;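 also: Shh protein binding to compounds spotted on small-molecule microarray slides; score combines spot fluorescence intensity with signal-to-noise across triplicate slides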
[11] = optical density shifts of acrAB sulA E. coli – strain DRC41, OD650, 48 h, E. coli filamentation inducer project, primary screen (AID 1152); settings: higher = more signal, called active from +8 up or from −8 down;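 also: E. coli MC1000 strain DRC41 lacking acrAB efflux pump and sulA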
[12] = probe aLefty1 binding on compound microarray – biochemical, small-molecule microarray, 635/667 nm fluorescence, primary screen (AID 1153); settings: higher = more signal;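 also: score merges spot fluorescence with signal-to-noise ratio from the scanned slide images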
[13] = plasmodial surface anion channel blockers, osmotic lysis – cell-based, P. falciparum Indochina, OD700, 1 h, primary screen (AID 1154); settings: P. falciparum Indochina infected RBC osmotic lysis, higher = more signal, called active from +8 up or from −8 down
[14] = plasmodial surface anion channel blockers, osmotic lysis – cell-based, P. falciparum Indochina, OD700, 2 h, primary screen (AID 1155);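 also: lysis reports solute entry through the parasite surface anion channel PSAC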; settings: P. falciparum Indochina infected erythrocytes, higher = more signal, called active from +8 up or from −8 down
[15] = changes in parasitized red cell lysis, either direction – P. falciparum Indochina, OD700, 3 h, PSAC antagonist project, primary screen (AID 1156); settings: P. falciparum-infected erythrocytes, osmotic lysis, higher = more signal, called active from +8 up or from −8 down
[16] = plasmodial surface anion channel blockers, osmotic lysis – cell-based, P. falciparum Indochina, OD700, 18 h, primary screen (AID 1157); settings: P. falciparum Indochina infected erythrocytes, osmotic lysis OD700, 18 h; higher = more signal, called active from +8 up or from −8 down
[17] = S6 kinase pathway phospho-S6 level changes – cell-based, A549, cytoblot, luminescence, serum-stimulated, primary screen (AID 1158); settings: 5 h, higher = more signal;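 also: serum-stimulated A549 lung adenocarcinoma cells; signal is phosphorylated S6 detected by cytoblot immunostaining with HRP secondary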
[18] = target: NADPH oxidase 2 (Homo sapiens) (UniProt P04839); assay: compounds shifting NOX2 Amplex Red fluorescence – cell-based, HEK293-NOX2, PMA-stimulated, NOX inhibitor project, primary screen (AID 1159); settings: 45 min, higher = more signal, called active from +8 up or from −8 down; also: test concentration not given here
[19] = target: NADPH oxidase 4 (Homo sapiens) (UniProt Q9NPH5); assay: compounds shifting NOX4 Amplex Red fluorescence – cell-based, HEK293-NOX4, tetracycline-induced, NOX inhibitor project, primary screen (AID 1160); settings: HEK293-NOX4, Amplex Red H2O2 fluorescence, 45 min; higher = more signal, called active from +8 up or from −8 down
[20] = target: NADPH oxidase 5 (Homo sapiens) (UniProt Q96PH1); assay: compounds shifting NOX5 Amplex Red fluorescence – cell-based, HEK293-NOX5, NOX inhibitor project, primary screen (AID 1161); settings: HEK293-NOX5, ionomycin, 45 min, higher = more signal
Chain of NADPH oxidase 5 (Homo sapiens) (Q96PH1 whole entry, looked up): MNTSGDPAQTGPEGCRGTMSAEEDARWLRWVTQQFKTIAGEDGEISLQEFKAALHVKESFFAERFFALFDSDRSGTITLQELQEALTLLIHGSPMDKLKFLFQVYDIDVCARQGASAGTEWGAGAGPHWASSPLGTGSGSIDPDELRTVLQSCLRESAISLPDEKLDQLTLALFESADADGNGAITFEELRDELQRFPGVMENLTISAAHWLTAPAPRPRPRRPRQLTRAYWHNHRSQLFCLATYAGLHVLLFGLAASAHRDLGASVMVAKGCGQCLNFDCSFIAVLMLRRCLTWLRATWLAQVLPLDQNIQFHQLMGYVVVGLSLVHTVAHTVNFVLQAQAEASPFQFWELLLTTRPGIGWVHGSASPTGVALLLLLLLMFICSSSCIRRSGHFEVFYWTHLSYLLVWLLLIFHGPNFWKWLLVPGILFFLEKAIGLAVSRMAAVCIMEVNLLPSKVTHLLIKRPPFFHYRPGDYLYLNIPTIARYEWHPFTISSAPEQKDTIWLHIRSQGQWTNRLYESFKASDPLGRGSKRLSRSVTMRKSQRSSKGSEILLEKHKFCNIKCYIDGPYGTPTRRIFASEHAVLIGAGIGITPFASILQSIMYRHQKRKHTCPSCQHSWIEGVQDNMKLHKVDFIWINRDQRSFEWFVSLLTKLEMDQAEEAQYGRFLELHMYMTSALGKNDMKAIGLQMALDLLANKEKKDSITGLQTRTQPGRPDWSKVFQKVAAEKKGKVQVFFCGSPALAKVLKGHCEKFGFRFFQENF

Chain of Torsin-1A (Homo sapiens) (O14656 whole entry, looked up): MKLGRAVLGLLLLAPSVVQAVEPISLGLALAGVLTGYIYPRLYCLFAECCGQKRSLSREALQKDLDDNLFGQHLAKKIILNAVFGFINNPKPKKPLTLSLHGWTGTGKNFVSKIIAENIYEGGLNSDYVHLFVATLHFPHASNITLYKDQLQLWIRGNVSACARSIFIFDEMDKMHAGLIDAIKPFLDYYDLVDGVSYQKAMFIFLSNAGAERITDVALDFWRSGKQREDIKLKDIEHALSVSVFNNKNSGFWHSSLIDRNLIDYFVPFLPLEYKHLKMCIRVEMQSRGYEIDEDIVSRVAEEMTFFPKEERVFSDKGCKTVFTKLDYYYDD
Chain of Streptavidin (Streptomyces avidinii) (P22629 whole entry, looked up): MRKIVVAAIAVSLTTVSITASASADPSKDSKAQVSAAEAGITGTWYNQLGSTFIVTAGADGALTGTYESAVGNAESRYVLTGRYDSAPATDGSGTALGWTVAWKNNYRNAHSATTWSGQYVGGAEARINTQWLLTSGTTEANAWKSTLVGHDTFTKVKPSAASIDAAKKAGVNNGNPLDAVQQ
Chain of NADPH oxidase 4 (Homo sapiens) (Q9NPH5 whole entry, looked up): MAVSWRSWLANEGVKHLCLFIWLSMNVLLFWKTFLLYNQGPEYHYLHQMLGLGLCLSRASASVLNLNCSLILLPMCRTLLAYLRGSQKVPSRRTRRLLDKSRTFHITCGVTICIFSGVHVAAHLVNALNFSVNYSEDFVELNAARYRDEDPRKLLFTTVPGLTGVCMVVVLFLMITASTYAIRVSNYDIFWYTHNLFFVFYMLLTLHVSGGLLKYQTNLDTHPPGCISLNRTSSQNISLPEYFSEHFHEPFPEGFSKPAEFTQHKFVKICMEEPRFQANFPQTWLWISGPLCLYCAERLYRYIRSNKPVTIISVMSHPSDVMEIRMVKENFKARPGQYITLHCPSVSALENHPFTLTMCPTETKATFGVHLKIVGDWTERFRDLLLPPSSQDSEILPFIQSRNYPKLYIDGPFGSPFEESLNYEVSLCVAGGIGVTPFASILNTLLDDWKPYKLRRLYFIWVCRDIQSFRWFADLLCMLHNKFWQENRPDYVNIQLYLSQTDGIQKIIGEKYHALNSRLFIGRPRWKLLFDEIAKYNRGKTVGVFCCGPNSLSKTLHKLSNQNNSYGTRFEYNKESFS
Chain of NADPH oxidase 2 (Homo sapiens) (P04839 whole entry, looked up): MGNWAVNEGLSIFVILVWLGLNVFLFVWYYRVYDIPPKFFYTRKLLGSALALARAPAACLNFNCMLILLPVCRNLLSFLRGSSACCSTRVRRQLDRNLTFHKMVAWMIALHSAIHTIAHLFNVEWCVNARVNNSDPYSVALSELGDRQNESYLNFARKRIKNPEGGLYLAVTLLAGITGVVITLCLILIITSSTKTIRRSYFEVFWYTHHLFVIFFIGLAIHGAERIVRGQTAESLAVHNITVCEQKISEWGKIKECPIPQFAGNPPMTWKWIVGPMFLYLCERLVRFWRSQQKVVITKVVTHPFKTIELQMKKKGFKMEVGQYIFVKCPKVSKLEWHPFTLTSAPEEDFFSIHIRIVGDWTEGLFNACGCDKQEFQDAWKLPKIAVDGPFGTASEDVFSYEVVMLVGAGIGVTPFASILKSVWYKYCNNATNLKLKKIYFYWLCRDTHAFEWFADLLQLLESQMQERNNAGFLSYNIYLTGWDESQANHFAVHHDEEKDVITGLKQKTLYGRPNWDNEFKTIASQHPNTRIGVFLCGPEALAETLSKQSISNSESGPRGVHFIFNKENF

| SMILES | composite z-score [1] | z-score [2] | z-score [3] | z-score [4] | z-score [5] | composite z-score [6] | composite z-score [7] | composite z-score (Torsin-1A (Homo sapiens) [8]) | composite z-score (Torsin-1A (Homo sapiens) [9]) | composite z-score [10] | z-score [11] | composite z-score [12] | z-score [13] | z-score [14] | z-score [15] | z-score [16] | z-score [17] | z-score [18] | z-score [19] | z-score [20] |
| --- | --- | --- | --- | --- | --- | --- | --- | --- | --- | --- | --- | --- | --- | --- | --- | --- | --- | --- | --- | --- |
| Cc1ccc(S[C@]2(C(=O)NC(C)C)CC(=O)N(Cc3ccccc3C(F)(F)F)[C@@H]2c2ccc(CO)cc2I)cc1 | -0.38 | -4.73 (inactive) | -0.9 (inactive) | -0.141 (inactive) | 1.12 (inactive) | -0.281 | -0.239 | -0.93 | -1.17 | -0.181 | 0.346 (inactive) | 0.135 | 11.2 (active) | 0.141 (inactive) | 1.03 (inactive) | -0.945 (inactive) | 2.05 | 0.95 (inactive) | -3.44 (inactive) | -1.78 |
| C[C@H]1ON(c2ccc(C(=O)OC(C)(C)C)cc2)[C@@H](c2ccc(O)cc2)[C@@H]1C(=O)N1C(=O)OC[C@@H]1c1ccccc1 | 0.382 | -2.3 (inactive) | -0.0446 (inactive) | 0.846 (inactive) | 0.0621 (inactive) | 0.179 | -0.114 | -0.0484 | 0.39 | 1.97 | -0.569 (inactive) | -0.0023 | 3.71 (inactive) | 0.622 (inactive) | 0.166 (inactive) | 0.428 (inactive) | 0.433 | -0.414 (inactive) | -0.254 (inactive) | 0.718 |
| NCCCCCCNC(=O)[C@H]1C[C@H]2C(=O)N[C@@H](Cc3ccccc3)C(=O)N2[C@H]1c1ccc(O)cc1 | 0.21 | 0.277 (inactive) | -0.652 (inactive) | -1.48 (inactive) | -1.24 (inactive) | 1.38 | 0.103 | 2.14 | 0.394 | 1.07 | 1.42 (inactive) | -0.0094 | 4.21 (inactive) | -0.243 (inactive) | 0.731 (inactive) | -2.2 (inactive) | 0.316 | 1.81 (inactive) | 1.38 (inactive) | 2.31 |
| C=CCC(OC(C)=O)[C@@H]1[C@@H](N(Cc2cc3ccccc3o2)C(=O)c2ccc(C)cc2)c2cc(OCCCO)ccc2N1C(=O)Cc1ccc2ccccc2c1 (stereo not given in full) | -0.109 | 0.218 (inactive) | -0.956 (inactive) | 2.37 (inactive) | -0.072 (inactive) | -0.172 | -0.0523 | -0.0509 | -0.0619 | 0.0781 | 2.52 (inactive) | -0.103 | 1.49 (inactive) | 0.434 (inactive) | -0.884 (inactive) | 0.283 (inactive) | 0.866 | 0.597 (inactive) | 0.921 (inactive) | 2.32 |
| CC(C)(C)OC(=O)CC[C@@]1(C(=O)O)N=C(c2ccc(OCCCO)cc2)O[C@@H]1c1ccccc1CN=[N+]=[N-] | 0.48 | 0.625 (inactive) | -0.21 (inactive) | -0.128 (inactive) | -0.912 (inactive) | 0.725 | 0.239 | 0.0835 | 0.104 | -1.03 | 0.648 (inactive) | 0.479 | 24.5 (active) | 10 (active) | -0.0836 (inactive) | 1.53 (inactive) | 0.0274 | 0.716 (inactive) | 0.691 (inactive) | 1.53 |
| C=C(/C(=C/C[C@@H](OC(=O)c1ccncc1)c1ccc(OCCO)cc1)c1cc(C(=O)OC)ccc1OC)C(C)C | 0.308 | -1.79 (inactive) | -0.745 (inactive) | 2.06 (inactive) | 0.96 (inactive) | 0.747 | -0.271 | 0.0376 | 0.266 | 1.7 | 0.927 (inactive) | -0.0984 | 17.9 (active) | 2.79 (inactive) | 2.56 (inactive) | 1.02 (inactive) | 0.596 | -2.45 (inactive) | -1.24 (inactive) | -1.86 |
| CN1C(=O)[C@@]2(CCS(=O)(=O)c3ccccc3)N=C(c3ccc(OCCCO)cc3)O[C@H]2c2ccccc21 | 0.388 | -4.49 (inactive) | -0.413 (inactive) | 0.0918 (inactive) | -0.196 (inactive) | 1.8 | -0.0384 | 1.55 | 0.397 | 0.203 | 0.583 (inactive) | -0.0003 | 30.1 (active) | 23.3 (active) | 0.141 (inactive) | 0.914 (inactive) | 0.836 | -2.59 (inactive) | 0.479 (inactive) | -0.917 |
| CCOC(=O)[C@H]1C/C=C/C[C@H](C(=O)OCC)C(=O)O[C@H]2[C@@H](OC)O[C@H](CO)[C@@H](OC(=O)CCc3ccccc3)[C@@H]2OC1=O | -0.581 | -1.31 (inactive) | -1.28 (inactive) | -0.475 (inactive) | -0.0955 (inactive) | -0.345 | 0.788 | -0.407 | -0.532 | -0.0617 | -0.142 (inactive) | 1.63 | 0.955 (inactive) | 0.175 (inactive) | -0.518 (inactive) | 0.386 (inactive) | -0.0947 | 0.281 (inactive) | 0.273 (inactive) | 0.541 |
